Assay outcomes: PubChem BioAssay, National Center for Advancing Translational Sciences (NCATS)
Shiga inhibitor – Shiga toxin inhibition. Vero cells, Shiga toxin protein synthesis inhibition reporter. inhibition, % at 38.7 µM. 9.2% of 290,000 active. AID 2315; in the data active = inhibition mostly above about 28%, no sharp cut-off; inactive = mostly below about 43%; note: 0% is about no effect
HCV inhibitor – inhibitors of hepatitis C virus infection; 3.4% of 340,000 active; Potency, µM (top dose mostly 41.8 µM), inactives show at the highest dose activity change, negative = inhibition, usual class: inhibitors; AID 651820; Huh7.5.1 HCVcc-Cre infection, luciferase reporter, 44 h; active = well fitted inhibition curve with a large enough effect; inconclusive = small, poorly fitted or top-dose-only effect, or another doubt; inactive = no such curve, though single readings can be large or run the other way; note: potency is the fitted concentration of half-maximal effect; % is set by controls: 0 for no effect and ±100 for the full control effect
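Antiviral activity was scored by luciferase reporter output from cells infected with HCVcc-Cre (~0.5 moi) in presence of compound, 44 h infection period, cells seeded 1,000/well 4 h prior.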
LASV entry inh – inhibitors of Lassa virus binding or cell entry. AID 540256. Potency, µM (doses to about 37.9 µM), for the others: at the top dose activity change, negative = inhibition, most hits filed as inhibitors. 1.2% of 300,000 active. Lassa virus pseudotype entry inhibition, cell reporter; calls by dose curve; tested in HEK293 cells; note: potency is the fitted concentration of half-maximal effect; % is set by controls: 0 for no effect and ±100 for the full control effect; nearly all actives have a fitted effect of over 50% in size
MARV entry inh – Marburg virus entry inhibition; AID 540276; Potency, µM (series often up to 37.8 µM), without a hit: at the highest dose activity change, negative = inhibition, most hits filed as inhibitors; Marburg virus pseudotyped entry inhibition, cell reporter; 1.8% of 300,000 active; calls by dose curve; tested in HEK293 cells; note: potency is the fitted concentration of half-maximal effect; % is set by controls: 0 for no effect and ±100 for the full control effect
Cycloheximide cs – counter-screen for Shiga toxin inhibitors: cycloheximide protein synthesis inhibition; 12% of 300,000 active; AID 2314; cell reporter, cycloheximide protein synthesis inhibition counterscreen; max response, %; in the data active = max response mostly above about 13%, no sharp cut-off; inactive = mostly below about 14%; note: read at 38.3 µM for the half of the compounds with a filed dose; 0% is about no effect
FMDV inh – blocks foot and mouth disease virus; AID 1159524; Potency, µM (series often up to 57.9 µM), for the others: top-dose activity change, negative = inhibition, most hits filed as inhibitors; 1.2% of 410,000 active; FMDV antiviral cell-based qHTS; calls by dose curve; tested in HEK293T cells; note: read-out not given here; potency is the fitted concentration of half-maximal effect; % is set by controls: 0 for no effect and ±100 for the full control effect; nearly all actives have a fitted effect of over 45% in size
Active calls of the source: *; u = inconclusive; x = no result given; ! = not confirmed by another sample; [ ] = dose if it differs, or a comment. Shown are actives, neighbours in structure and some others; about 13% of the full set was active somewhere.

SMILES	Shiga inhibitor	HCV inhibitor	LASV entry inh	MARV entry inh	Cycloheximide cs	FMDV inh
Cc1nc2ccc([N+](=O)[O-])cc2[nH]1	-1.9	4.2%	5.9%[46.1 µM]	7.7%[46.1 µM]	8.6	-16.2%
CCOC(=O)Cc1csc(NC(=O)Nc2cccc(Cl)c2)n1	25.7	u	u	-5.5%[46.1 µM]	8.9*	u
COc1cc(C(=S)N2CCCC2)ccc1OS(=O)(=O)c1ccc(NC(C)=O)cc1	31.3	10µM*	16.4µM*	-24.4%	3.2	20µM*
COC(=O)C1=C(C)NC(C)=C(C(=O)OCCN(C)Cc2ccccc2)C1c1cccc([N+](=O)[O-])c1 (stereo not drawn)	-16.0	36.1%	7.3µM*!	16.4µM*	-2.9	u
COc1ccc2c(c1OC)C(=O)N1N=C(c3ccccc3)CC21 (stereo not drawn)	31.4	u	4.8%	5.0%	18.0*	17.3%
Cc1ccc(-c2nn(C)c(=O)c3ccccc23)cc1CO	8.8	-27.8%	-8.3%	-4.1%	0.9	9.2%
S=C(Nc1ccccc1)N1CCN(C(=S)c2ccccc2)CC1	71.4*	4.2%	u	7.6%[46.1 µM]	44.4*	-7.9%
Cc1ccc(NC(=O)CCN2C(=O)C3C4CCC(C4)C3C2=O)cc1[N+](=O)[O-] (stereo not drawn)	16.7	x	6.4%	10.8%	15.5	14.7%
O=C(Nc1ccc(F)c(F)c1)c1cccnc1	-8.2	24.3%	14.9%	1.5%	1.1	-11.6%
CC(C)CN1CCC(Oc2cccc(C(=O)NCCc3ccccc3)c2)CC1	60.2*	3.1%	25.7%	-13.5%	26.6*	29.8%
O/N=C/c1ccccc1OCc1ccccc1Cl	-8.6	9.3%	-11.7%	21.5%	-3.4	1.6%
Oc1ccc(/C=N/n2c3ccccc3c3ccccc32)cc1	-6.4	10µM*	-11.4%	-4.3%	-0.6	-21.8%
COc1ccccc1C(=O)N1CCN(Cc2nc3cc([N+](=O)[O-])ccc3n2C)CC1	2.9	11.9%	13.0%	5.3%	5.2	-16.2%
CCOC(=O)c1sc(NC(=O)c2cc(-c3cccc(O)c3)on2)c(C(=O)OCC)c1C	-12.4	-24.6%	8.8%	-17.3%	0.9	6.9%
CCOC(=O)CNC(=O)C1CCCc2c1[nH]c1ccc(Cl)cc21 (stereo not drawn)	-11.7	-17.3%	14.2%	u	-1.4	0.0%
CC(C)CC(NS(=O)(=O)c1ccccc1S(=O)(=O)NC(CC(C)C)C(=O)O)C(=O)O (stereo not drawn)	-2.9	9.7%	x	x	-0.8	-7.0%
Cc1ccc(SCCC(=O)NCc2ccco2)cc1	11.7	-6.8%	-21.0%	10.5%[46.1 µM]	4.6	-1.9%
COC(=O)C1=C(C)N(c2cccc(C)c2)C(=O)/C1=C\c1cccs1	-22.1	u	-3.2%	2.82µM*	8.0	0.0%
COc1ccc([C@H]2CC(=O)C=C(c3cc(F)ccc3F)C2)cc1OC	x	11.2µM*	x	x	x	31.6µM*
O=C1ON=C(c2ccccc2)/C1=C/c1ccco1	-7.7	10.8%	4.1%[46.1 µM]	-2.5%[46.1 µM]	-3.1	31.6µM*
CCn1cc(Br)c(C(=O)Nc2cccc(Cl)c2)n1	72.8*	u	8.7%	2.1%	17.9*	18.0%
O=C(NCCc1ccc(F)cc1)NC12CC3CC(CC(C3)C1)C2	119.8*	-2.5%	x	x	64.5*	47.4%
COC(=O)N1CCC2(CC1)CN(c1ccccn1)C2	x	x	x	x	x	-1.4%
COc1ccc(N2CCN(c3ccc(N)cc3C#N)CC2)cc1	-5.6	-7.0%	-18.8%	0.6%	0.6	-2.4%
CC(Nc1ccc(S(=O)(=O)N2CCN(C)CC2)cc1[N+](=O)[O-])c1ccccc1 (stereo not drawn)	x	u	u	u	x	-10.7%
SMILES	Shiga inhibitor	HCV inhibitor	LASV entry inh	MARV entry inh	Cycloheximide cs	FMDV inh
N=C1C(c2nc3ccccc3[nH]2)=C(O)CN1c1ccc(F)cc1	28.4	-2.4%	10.7%	14.7%	37.7*	45.6%
O=C(c1cccn2c(=O)c3cc(Cl)ccc3nc12)N1CCN(Cc2ccc3c(c2)OCO3)CC1	-5.6	13.7%	1.9%	u	2.4	-24.0%
COc1ccc(C2=NN(C(N)=S)C(c3ccccc3)C2)cc1 (stereo not drawn)	51.3*	-25.9%	-25.2%	-13.7%[46.1 µM]	31.9*	20.7%
O=C(Nc1ccc(S(=O)(=O)N2CCCC2)cc1)c1ccc2c(=O)n3c(nc2c1)CCCCC3	-4.7	11.2µM*	-1.7%	2.51µM*	-1.9	u
Cc1cnc(NC(=O)Nc2ccc(Cl)cc2)s1	152.6*	u	x	x	56.6*	31.4%
CCOc1ccc(CN2CCCC(N3CCN(c4ccc(OC)cc4)CC3)C2)cc1 (stereo not drawn)	-2.6	-27.9%	x	x	0.7	u
CCCc1cc(=O)oc2cc(OCC(=O)NCCc3c[nH]c4ccc(OC)cc34)ccc12	-1.8	17.8µM*	x	x	2.2	-22.0%
Cc1ccc(-n2cc(-c3ccccc3)c3c(=O)[nH]cnc32)cc1	-10.2	9.5%	14.6µM*	-28.5%	-3.7	6.9%
